The source of these data is PubChem BioAssay AID602256 (National Center for Advancing Translational Sciences (NCATS), 2012).

Inconclusive results are not listed. The source made the active and inactive calls. The call rests on the fitted dose curve; in most records, active means well fitted curve in the direction sought with a large enough effect; inconclusive means small, poorly fitted or top-dose-only effect, or another doubt; inactive means no such curve, though single readings can be large or run the other way.

Sequence of Relaxin receptor 1 (Homo sapiens) (Q9HBX9 whole entry, looked up): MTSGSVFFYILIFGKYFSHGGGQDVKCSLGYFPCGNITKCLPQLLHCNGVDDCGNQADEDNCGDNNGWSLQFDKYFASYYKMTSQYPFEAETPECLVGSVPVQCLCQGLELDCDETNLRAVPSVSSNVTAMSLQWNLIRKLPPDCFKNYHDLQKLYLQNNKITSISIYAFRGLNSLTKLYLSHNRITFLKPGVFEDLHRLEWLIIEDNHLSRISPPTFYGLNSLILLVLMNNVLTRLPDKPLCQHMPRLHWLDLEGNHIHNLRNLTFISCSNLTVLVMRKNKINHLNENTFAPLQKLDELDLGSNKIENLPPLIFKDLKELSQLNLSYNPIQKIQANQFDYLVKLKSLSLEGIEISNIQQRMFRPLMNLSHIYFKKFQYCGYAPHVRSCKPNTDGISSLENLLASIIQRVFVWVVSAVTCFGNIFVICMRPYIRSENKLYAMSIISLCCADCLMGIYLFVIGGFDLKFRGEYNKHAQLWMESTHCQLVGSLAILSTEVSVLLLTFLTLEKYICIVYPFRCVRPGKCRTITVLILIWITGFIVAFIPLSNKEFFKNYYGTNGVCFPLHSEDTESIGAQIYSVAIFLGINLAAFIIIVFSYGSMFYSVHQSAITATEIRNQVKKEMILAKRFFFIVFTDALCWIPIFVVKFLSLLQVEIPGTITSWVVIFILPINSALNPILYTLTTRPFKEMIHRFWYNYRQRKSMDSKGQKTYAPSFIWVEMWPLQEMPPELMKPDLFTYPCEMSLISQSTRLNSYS

In this assay the target is Relaxin receptor 1 (Homo sapiens) (UniProt Q9HBX9). Kind of assay: qHTS Assay for Agonists of the Relaxin Receptor RXFP1: RXFP1 SAR. Particulars: HEK293T-RXFP1 cAMP TR-FRET, 30 min; efficacy: active compounds read high. From the text:
The relaxin hormone is involved in the variety of biological functions in normal tissues and diseases. The role of relaxin is well-established in female reproduction and parturition, mammary gland and endometrial development, maintenance of myometrial quiescence during pregnancy. Relaxin signaling through its G protein-coupled receptor (GPCR) RXFP1 results in ECM remodeling through regulation of collagen deposition, cell invasiveness, proliferation and overall tissue homeostasis. […] Recombinant human relaxin (rhRlx) is currently being tested in clinical trials as a protective agent in congestive heart failure, in treating severe preeclampsia, and as an anti-fibrotic agent in systemic sclerosis. Upon relaxin binding RXFP1 activation leads to the activation of adenylate cyclase (AC) via Gs. cAMP will activate PKA, which phosphorylates many signaling proteins. Thus, detection of cAMP increase is an easy and reliable indication of relaxin receptor activation. To screen for agonists of the relaxin receptor, a HEK293T cell line stably transfected with RXFP1 was used. RXFP1 activation was assayed by changes in cAMP levels as detected with a time-resolved fluorescence energy transfer (TR-FRET) cAMP detection kit. NIH Chemical Genomics Center [NCGC] NIH Molecular Libraries Probe Production Centers Network [MLPCN] MLPCN Grant: R03 MH085705-01A1 Assay Submitter (PI): Alexander Agoulnik
This is a cell-based assay for cAMP second messenger response to screen for agonists of the RXFP1 receptor. The assay was conducted in the presence of a PDE4 inhibitor (Ro 20174). The cells were lysed and the cAMP levels were measured with a TR-FRET cAMP kit. Presence of cAMP in the cell lysate disrupts binding between the cryptate-labeled anti-cAMP and d2-labeled cAMP pair, leading to a decrease in the TR-FRET signal. Data were normalized to the controls for basal activity (buffer only) and 100% activity (29 nM porcine relaxin). The EC50 values were determined from concentration-response data modeled with the standard Hill equation 1536-well assay protocol for the HEK293 RXFP1 cAMP assay: (1) Add 3 ul HEK293 RXFP1 cell culture. 2000 cells/well in DMEM/F12, 10% FBS, 1x Pen/Strep (dispensed offline with MultiDrop Combi). (2) Incubate 16-24 hr at 37C, 5% CO2. (3) Add 1 ul 400uM Ro20174 in DPBS, 0.05% BSA, 0.005% Tween 20. (3) Add 23 nl compounds in DMSO solution. Final concentration was 0.5 - 58 uM. (4) Incubate 30 min at 37C, 5% CO2. (5) Add 1 ul cAMP-d2 in lysis buffer (HTRF cAMP HiRange kit, CisBio). (6) Add 1 ul anti-cAMP antibody-cryptate in lysis buffer (HTRF cAMP HiRange kit, CisBio). (7) Incubate 30 min at room temperature. (6) Detect the assay plate in a ViewLux plate reader (PerkinElmer) with Ex=320 nm, Em1=615 nm and Em2=665 nm. Keywords: relaxin, RXFP1, RXFP2, G-protein coupled receptor, cAMP, agonist, high throughput screening, MLSMR, MLSCN, NIH Roadmap, qHTS and NCGC
For orientation: In qHTS, concentration-response curves come from the screen itself.
For the molecule `O=C(Nc1cccc([N+](=O)[O-])c1)c1ccccc1NC(=O)C1CCCCC1`, the Potency was 5930 nM (active).
The same measure, in the same setting: under `O=C(Nc1cccc(SC(F)(F)F)c1)c1ccccc1NC(=O)C1CCCCC1` stands 1880 nM (active).
Consider `COc1ccccc1C(=O)N(C)c1ccccc1C(=O)Nc1cccc(C(F)(F)F)c1`, for which the efficacy was -2.4% (inactive).
As to `O=C(Nc1cccc(-c2ccccc2C(F)(F)F)c1)c1ccccc1NC(=O)C1CCCCC1`, the Potency was 2650 nM (active).
As to `CC(C)Oc1ccccc1C(=O)Nc1ccccc1C(=O)Nc1cccc(C(F)(F)F)c1`, the Potency is 471 nM (active).
The same measure, in the same setting: under `COCCOc1ccccc1C(=O)Nc1ccccc1C(=O)Nc1cccc(C(F)(F)F)c1` stands 747 nM (active).
Regarding `COc1ccccc1C(=O)Nc1ccccc1C(=O)Nc1cccc(C(F)(F)F)c1`, the Potency was 334 nM (active).
On the same count and under the same terms, under `COc1cccc(C(=O)Nc2ccccc2C(=O)Nc2cccc(C(F)(F)F)c2)c1` stands 1880 nM (active); under `CCOc1ccccc1C(=O)Nc1cnccc1C(=O)Nc1cccc(S(=O)(=O)C(F)(F)F)c1`, 2970 nM (active); under `CN(C)CCOc1ccccc1C(=O)Nc1ccccc1C(=O)Nc1cccc(C(F)(F)F)c1`, 3740 nM (active).
Take `CC(C)(C)c1cccc(NC(=O)c2ccccc2NC(=O)C2CCCCC2)c1`: the Potency is 2650 nM (active).
Still for that read-out and setting: under `O=C(Nc1cccc(C(F)(F)F)c1)c1ccccc1NC(=O)C1CCCCC1` stands 1880 nM (active).
Consider `COc1ccccc1C(=O)Nc1ccc(C(=O)Nc2cccc(C(F)(F)F)c2)cc1`, for which the efficacy was -2.02% (inactive).
As for `COc1ccc(C(=O)Nc2ccccc2C(=O)Nc2cccc(C(F)(F)F)c2)cc1`, the Potency was 9400 nM (active).
Still for that read-out and setting: under `CCOc1ccccc1C(=O)Nc1sccc1C(=O)Nc1cccc(S(=O)(=O)C(F)(F)F)c1` stands 2360 nM (active); under `CCOc1ccccc1C(=O)NCCC(=O)Nc1cccc(S(=O)(=O)C(F)(F)F)c1`, 4710 nM (active).
As to `COc1ccccc1Nc1ccccc1C(=O)Nc1cccc(C(F)(F)F)c1`, the Potency is 4710 nM (active).
`COc1ccccc1C(=O)Nc1ccccc1C(=O)Nc1cccc(SC(F)(F)F)c1`: the Potency was 297 nM (active).
The same measure, in the same setting: under `CCC(CC)C(=O)Nc1ccccc1C(=O)Nc1cccc(C(F)(F)F)c1` stands 5290 nM (active); under `O=C(Nc1ccccc1C(=O)Nc1cccc(C(F)(F)F)c1)c1ccccc1`, 1330 nM (active).
With `COc1ccccc1C(=O)N(C)c1ccccc1C(=O)N(C)c1cccc(C(F)(F)F)c1`, the efficacy was 0.957% (inactive).
As to `CCSc1ccccc1C(=O)Nc1ccccc1C(=O)Nc1cccc(S(=O)(=O)C(F)(F)F)c1`, the Potency was 529 nM (active).
For the molecule `CCOc1ccccc1S(=O)(=O)Nc1ccccc1C(=O)Nc1cccc(S(=O)(=O)C(F)(F)F)c1`, the efficacy was -2.44% (inactive).
For `O=C(NCc1ccco1)c1ccccc1NC(=O)c1ccccc1NC(=O)C1CCCCC1`, the Potency was 9400 nM (active).
The same measure, in the same setting: under `O=C(Cc1ccccc1)Nc1ccccc1C(=O)Nc1cccc(C(F)(F)F)c1` stands 8380 nM (active); under `COc1cccc(OC)c1C(=O)Nc1ccccc1C(=O)Nc1cccc(C(F)(F)F)c1`, 7470 nM (active); under `O=C(Nc1cccc(Br)c1)c1ccccc1NC(=O)C1CCCCC1`, 2650 nM (active).
Still for that read-out and setting: under `O=C(Nc1cccc(S(=O)(=O)C(F)(F)F)c1)c1ccccc1NC(=O)c1ccccc1OCC(F)(F)F` stands 66.6 nM (active).
Same read-out and setting: under `O=C(Nc1cccc(S(=O)(=O)C(F)(F)F)c1)c1ccccc1NC(=O)C1CCCCC1` stands 1060 nM (active); under `CCCCOc1ccccc1C(=O)Nc1ccccc1C(=O)Nc1cccc(S(=O)(=O)C(F)(F)F)c1`, 47.1 nM (active); under `O=C(Nc1ccccc1C(=O)Nc1cccc(C(F)(F)F)c1)c1cccnc1`, 5930 nM (active).
For the molecule `CSc1cccc(NC(=O)c2ccccc2NC(=O)C2CCCCC2)c1`, the Potency was 5290 nM (active).
The same measure, in the same setting: under `CCOc1ccccc1C(=O)Nc1cccnc1C(=O)Nc1cccc(S(=O)(=O)C(F)(F)F)c1` stands 4710 nM (active).
Turning to `O=C(Nc1ccccc1C(=O)Nc1cccc(C(F)(F)F)c1)c1ccccc1Cl`, the Potency was 3740 nM (active).
Same read-out and setting: under `O=C(Nc1cccc(F)c1)c1ccccc1NC(=O)C1CCCCC1` stands 13300 nM (active).
Regarding `COc1ccccc1-c1ccccc1C(=O)Nc1cccc(C(F)(F)F)c1`, the efficacy was -3.31% (inactive).
Consider `CCOc1ccccc1C(=O)Nc1ccccc1C(=O)Nc1cccc(C(F)(F)F)c1`, for which the Potency was 265 nM (active).
Turning to `O=C(Nc1cccc(C(F)(F)F)c1)c1ccccc1NC(=O)C1CC1`, the Potency was 8380 nM (active).
On to `O=C(Nc1cccc(C(F)(F)F)c1)c1ccccc1NC(=O)C1CCCCCC1`, for which the Potency is 2110 nM (active).
As for `Cc1ccccc1C(=O)Nc1ccccc1C(=O)Nc1cccc(C(F)(F)F)c1`, the Potency is 4200 nM (active).
